Compounds with a hit are over-represented: about 2.1% of the library has one in this group of screens.
SIRT5 block – blocks human SIRT5 desuccinylation of peptide; Q9NXA8; inhibition, % at 15 µM; Purified SirT5, succinyl-peptide AMC, trypsin-coupled fluorescence; 1.1% of 330,000 active; in the data active = inhibition above about 15%
CASP6 VEID inh – caspase-6 (human) enzyme inhibition | 0.53% of 350,000 active | P55212 | inhibition, % at 12.5 µM | purified caspase-6, Z-VEID-R110 cleavage fluorescence;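 active = mean inhibition across replicates at least about 35%, with every replicate also reaching that limit, limit read from the data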;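 note: 0% = median of neutral control wells and 100% = no fluorescence left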
Target sequence (P55212 24-179 limits assumed): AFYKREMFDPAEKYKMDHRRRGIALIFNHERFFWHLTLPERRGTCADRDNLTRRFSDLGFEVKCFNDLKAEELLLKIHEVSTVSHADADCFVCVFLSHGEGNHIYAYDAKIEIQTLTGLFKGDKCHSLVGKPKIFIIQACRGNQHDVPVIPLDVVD
Target sequence (P55212 194-293 limits assumed): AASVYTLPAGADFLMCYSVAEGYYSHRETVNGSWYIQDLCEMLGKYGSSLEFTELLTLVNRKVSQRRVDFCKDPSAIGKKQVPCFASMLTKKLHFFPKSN
PfHsp90 set2 – reduces growth (ATP signal) of yeast expressing P. falciparum Hsp90 | AID 504621 | S. cerevisiae expressing PfHsp90, BacTiter-Glo ATP, 48 h; yeast lacking PDR1 and PDR3 efflux regulators | 0.32% of 310,000 active | inhibition, % at 9.4 µM;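 active = every replicate shows inhibition above about 80%, whatever the replicate mean, limit read from the data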;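 note: 0% = DMSO neutral controls and 100% = 20 µM radicicol positive controls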
ARNT TACC3 PPI – ARNT/TACC3 interaction disruption. Q9Y6A5. AlphaScreen His-ARNT PAS-B/GST-TACC3 binding, luminescence; TACC3 fragment carries E629A point mutation. inhibition, % at 9.99 µM. 0.66% of 390,000 active;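 active = mean inhibition of replicates at least 50% and at least half of replicates each reaching 50%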;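 note: 0% = complete ARNT plus TACC3 wells and 100% = ARNT alone without TACC3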
NSD2 inh – inhibitors of human histone methyltransferase NSD2; O96028; NSD2 peptide methylation, AlphaScreen, 120 min; inhibition, % at 12.5 µM; 0.54% of 310,000 active; AID 743445; in the data active = inhibition above about 50%
* hit, by the source's call; ? = inconclusive; · = no result given.

SMILES	SIRT5 block	CASP6 VEID inh	PfHsp90 set2	ARNT TACC3 PPI	NSD2 inh
O=C(N/N=C/c1c(O)ccc2ccccc12)c1cccc(C(F)(F)F)c1	·	·	91*	-23	0
CCOc1ccc(N2C(=O)Cc3ccccc3C2=O)cc1	1	30	40	1	0
CC(OC(=O)c1ccco1)C(=O)NCc1ccc2c(c1)OCO2 (centres undefined)	-1	1	-10	·	1
Cc1c(NC(=O)C(C)OC(=O)c2sc3ccccc3c2Cl)c(=O)n(-c2ccccc2)n1C (centres undefined)	10	1	-4	-2	3
CCCCCCCCCCOC(=O)Cn1c(COc2ccccc2)[n+](C)c2ccccc21	2	-99	-2	5	16
O=C(C=Cc1ccccc1O)c1ccccc1O	-6	3	?	-2	5
Cn1c(=O)c2c(-c3ccccc3)n(-c3ccccc3O)cc2n(C)c1=O	-2	5	12	-15	0
Clc1ccc(-c2ccc(CNCc3ccccn3)o2)cc1	3	-1	-61	73*	14
Cc1ccccc1Nc1cc2ccccc2c(=O)[nH]1	·	·	-44	24	·
C[C@@H]1CN([C@@H](C)CO)C(=O)Cc2cc(NC(=O)CCCN(C)C)ccc2O[C@H]1CN(C)Cc1ccc(-c2ccccc2)cc1	-8	4	·	·	·
O=C(Nc1ncccc1Cl)c1cc2ccccc2o1	20*	0	-3	5	-3
Cc1ccccc1NC(=O)C1CCCN(S(=O)(=O)c2cnc[nH]2)C1 (centres undefined)	·	91*	10	1	·
COc1ccc(Nc2nnc(-c3ccc(C(N)=O)cc3)c3ccccc23)cc1	-1	11	1	51*	3
CCS(=O)(=O)C1=NN2C(=N)/C(=C\c3ccc(OS(=O)(=O)c4ccccc4)cc3)C(=O)N=C2S1	·	·	0	-1	17
O=C(Nc1ccccc1C(F)(F)F)c1cnccn1	-4	-1	-7	-26	-1
Cc1ccc(-n2nnnc2C(Cl)(Cl)c2nnnn2-c2ccc(C)cc2)cc1	-4	0	128*	5	·
COc1ccc(-c2cnc3c(c2)C(=O)N([C@H](C)CO)C[C@H](C)[C@H](CN(C)Cc2ccc(F)cc2)O3)cc1	1	0	·	8	·
Cc1ccc(NC(=S)NNC(=O)c2nnn(-c3ccccc3)c2C)cc1	2	6	-24	59*	-10
CCNC(=O)C[C@H]1CC[C@H]2[C@@H](COc3ccc(NC(=O)Nc4ccc(F)cc4)cc3C(=O)N2C)O1	-5	-1	·	-4	·
Cc1cc(-n2c(=S)sc3c(=O)n(-c4ccc(F)cc4)c(SCC(=O)O)nc32)ccc1Cl	-1	-2	-8	22*	3
N#CCC(=O)Nc1ncc(Cc2ccccc2Cl)s1	15*	-4	-1	-2	-1
COc1ccc(-n2c(C)c(C(C)=O)c(C(C)=O)c2C)cc1	3	39*	-11	-2	2
CC(C)C#Cc1ccc2c(c1)O[C@H](CN(C)C(=O)NC(C)C)[C@@H](C)CN([C@@H](C)CO)S2(=O)=O	·	·	·	6	·
CCOC(=O)c1cc(-c2ccc(N3CCOCC3)cc2)nn1-c1ccccc1C(=O)O	3	40*	10	-4	·
CN1CCN(S(=O)(=O)c2cccc(C(=O)N3CCN(c4ccccc4F)CC3)c2)CC1	-4	15	34	-11	1
CCC1(c2ccc(F)cc2)NC(=O)N(CC(=O)Nc2cccc(S(=O)(=O)N3CCCCC3)c2)C1=O (centres undefined)	15*	3	7	3	-4
C[C@@H]1CN([C@@H](C)CO)C(=O)c2cccc(N(C)C)c2O[C@@H]1CN(C)Cc1ccccc1	23*	-1	·	-9	·
COCCn1c(-c2ccc(OC)cc2)cnc1SCC(=O)Nc1cc(C)on1	·	·	4	-9	-13

Screens (PubChem)
